Experimental data as given in the supplement of paper PMC7156485.
Unmarked numbers belong to inactive results.

tested on: HCC1569; test: H1.0 immunofluorescence intensity relative to DMSO (% of DMSO); higher = stronger H1.0 induction, active = 140 or more; conditions: concentration: 10 µM; 24 h
Method in brief: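 HCC1569 and TDF cells were seeded at 800 per well in 384-well plates in RPMI with 10% FBS and treated with compounds at 10 µM for 24 h at 37 °C, in triplicate. After fixation in 3.7% formaldehyde, cells were stained with a rabbit anti-H1.0 antibody, an AlexaFluor 647 secondary and DAPI, and six fields per well were imaged at ×10. H1.0 nuclear intensity or cell number is given as percent of the plate control, using the median of replicates, with HCC1569 values smoothed for positional effects.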
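Also: TDF is a line of transformed human dermal fibroblasts of mesenchymal origin.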

SMILES | H1.0 immunofluorescence intensity
CN(C)CCC=C1c2ccccc2C=Cc2ccccc21.Cl [Cyclobenzaprine hydrochloride] | 110
C=CC(C)(C=Cc1ccc(O)cc1)CCC=C(C)C (stereo unspecified) [Bakuchiol] | 96.8
CCCC(=O)NCCc1c2n(c3ccc(OC)cc13)CCCc1ccccc1-2 | 100
O=C(Nc1cccc(C(=O)Nc2ccc(S(=O)(=O)[O-])c3cc(S(=O)(=O)[O-])cc(S(=O)(=O)[O-])c23)c1)Nc1cccc(C(=O)Nc2ccc(S(=O)(=O)[O-])c3cc(S(=O)(=O)[O-])cc(S(=O)(=O)[O-])c23)c1.[Na+].[Na+].[Na+].[Na+].[Na+].[Na+] | 96
CC(C)(C)c1cnc(CSc2cnc(NC(=O)C3CCNCC3)s2)o1 | 100
CNCC(O)C(O)C(O)C(O)CO (stereo unspecified) [Meglumine] | 92.4
CCCCCCCCCCCC(CC1OC(=O)C1CCCCCC)OC(=O)C(CC(C)C)NC=O (stereo unspecified) [Tetrahydrolipistatin] | 90.5
O=c1cc(-c2ccccc2)oc2cc(O)cc(O)c12 [Chrysine] | 92.7
CCCCCC(O)C=CC1=C(CCCCCCC(=O)O)C(=O)CC1 (stereo unspecified) [Prostaglandin B1] | 101
Br.CN(C)CCCC1(c2ccc(F)cc2)OCc2cc(C#N)ccc21 (stereo unspecified) [Citalopram hydrobromide] | 92.5
CSc1nc(N)c2ncn(C3OC(COP(=O)([O-])OP(=O)([O-])OP(=O)([O-])[O-])C(O)C3O)c2n1.[Na+].[Na+].[Na+].[Na+] (stereo unspecified) [2-Methylthioadenosine triphosphate tetrasodium] | 95.7
CCCN(CCC)C(=O)C(CCC(=O)O)NC(=O)c1ccccc1 (stereo unspecified) [Proglumide] | 88
O=c1cc(-c2ccccc2)[nH]c2nc(Cl)ccc12 [7-Chloro-4-hydroxy-2-phenyl-1,8-naphthyridine] | 116
O=C1Cc2c([nH]c3ccc(Br)cc23)-c2ccccc2N1 [Kenpaullone] | 101
S=c1ccss1 [1,2-Dithiole-3-thione] | 99.4
OC1(c2ccc(Cl)cc2)CCN(Cc2c[nH]c3ccccc23)CC1 | 103

SMILES | H1.0 immunofluorescence intensity
C=C(CC)C(=O)c1ccc(OCC(=O)O)c(Cl)c1Cl [Ethacrynic Acid] | 100
COc1cccc(OC)c1OCCNCC1COc2ccccc2O1.Cl (stereo unspecified) [WB-4101 hydrochloride] | 93.3
O=c1c(O)c(-c2ccc(O)cc2)oc2cc(O)cc(O)c12 [Kaempferol] | 115
CC1=C(C)C(=O)C(CCCCC#CCCCC#CCO)=C(C)C1=O [Docebenone] | 110
CCCCCCCCCC(=O)NC(CN1CCOCC1)C(O)c1ccccc1.Cl (racemic) | 109
CN(C)CCC(c1ccc(Br)cc1)c1ccccn1.O=C(O)C=CC(=O)O (single isomer, unassigned; (+)) [(+)-Brompheniramine maleate] | 102
CC(=O)NC(CSCC=C(C)CCC=C(C)C)C(=O)O (stereo unspecified) | 103
COc1ccc(Cl)cc1NC(=O)Nc1cc(C)nc2ccccc12 [N-(5-Chloro-2-methoxyphenyl)-N'-(2-methyl-4-quinolinyl)urea] | 148 (active)
O=c1onc2cnc3ccccc3n12 | 106
CC1(NC(=O)CBr)CCC(C(C)(C)NCC(O)COc2cccc3[nH]ccc23)CC1 (racemic) | 103
CCN1CCCC1CNC(=O)c1c(OC)ccc(Br)c1OC (stereo unspecified) [Remoxipride] | 108
Cc1cccc(Nc2ccccc2C(=O)O)c1C [Mefenamic acid] | 90.5
NC(CCC(=O)NC(CS)C(=O)NCC(=O)O)C(=O)O (stereo unspecified) [Glutathione] | 93
Cc1cc(Nc2nc(-c3ccccc3)nc3ccccc23)n[nH]1 [GSK-3 Inhibitor XIII] | 182 (active)
O=C(CCc1ccc(O)cc1)c1c(O)cc(O)cc1OC1OC(CO)C(O)C(O)C1O (stereo unspecified) [Phlorizine] | 97.1
